The record followed here is PubChem BioAssay (NCI).

The structures appear in SMILES notation. “And” between values parts separate entries of the source, which are not always exact repeats. Identical values can stand only once. The panel holds about 83,000 compounds, 20% with a hit somewhere; the sample as a whole holds those more often.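 Interpretation: 100, growth as untreated; towards 0, rising growth inhibition; 0, no net growth; 0 to -100, cell death. Compounds scoring below 10 were considered active.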 Unmarked numbers belong to inactive results. The source made the active and inactive calls.

The assay concerns HL-60(TB) leukemia. Nature of the assay: NCI-60 one-dose screen, 48 h (100 = growth as untreated, 0 = no growth, -100 = all killed). As to conditions: 10 µM unless noted.
Consider `COc1ccc(C(=O)NC(=S)N2CCN(c3ncnc4c3cnn4-c3ccccc3)CC2)cc1`, for which the growth was 80.5%. The figure for `O=C(c1ccc(F)cc1)C(c1c[nH]c2ccccc12)c1c[nH]c2ccccc12` is 41.8%; for `O=C(Nc1ccc(F)c(Cl)c1)c1cc(-c2ccc(F)cc2F)ccc1O` it is -41.3% (active); for `CC(=O)NNc1ccc2nnc(-c3ccc(Br)cc3)n2n1` it is 97.5%. As for `CCCCCCCS(=O)(=O)N1CCCC(C(=O)Nc2nc3ccc(NC(=O)c4ccc(F)c(OC)c4F)cc3s2)C1` (centres undefined), the figure is 66.7%; as for `Cc1[nH]nc2ccc3nc(-c4cn[nH]c4C(F)(F)F)c4c(c3c12)CCCC4`, -0.0725% (active); as for `CC12CC[C@@H]3[C@]4(C)COC(c5cn[nH]c5-c5cccc(Cl)c5)O[C@@H]4CC[C@@]3(C)[C@@H]1CC(C1=CCOC1=O)O2` (some centres undefined), 22.3%.

In the case of `Cc1ccc(-c2nc(Nc3ccccc3C(=O)O)c3ccccc3n2)cc1`, the growth is 17.8%.

`CC(C)(C)c1ccc(OCc2nc3ccccc3n2-c2cccc(N)c2)cc1`: the growth is 67.8% and 98.6%. The figure for `COc1ccc(-c2cc(C(=O)N=Nc3c(O)[nH]c4ccccc34)c3ccccc3n2)cc1` is 56.2%; for `Cc1cccc2cc(-c3cc(-c4ccccc4)nc(=S)[nH]3)c(Cl)nc12` it is 58.9%; for `NS(=O)(=O)c1ccc(N2N=C(c3ccc(NC(=O)Nc4ccccc4)cc3)CC2c2ccc(Br)cc2)cc1` (centres undefined) it is -4.8% (active). The figure for `Cn1cc(-c2nnc(N)nc2-c2c[nH]c3ccccc23)c2cc(Br)cnc21` is 13.6%. As for `Cn1cc(-c2cc(N)n3nc(-c4cn(C)c5ccccc45)cc3n2)c2cc(F)ccc21`, the growth is -20.1% (active). As for `COc1ccc(/C(C)=N/N=C2C(=O)N(C)c3ccc(Br)cc32)cc1S(N)(=O)=O`, the figure is 99%; as for `Cn1cc(/C=N/Nc2cccc(Cl)n2)c2ccccc21`, 56.6%.

Take `Clc1cccc(N/N=C/c2c[nH]c3ccc(Br)cc23)n1`: the growth was 5.14% (active). The figure for `O=c1oc2ccccc2cc1-c1csc(N=Nc2c(O)[nH]c3ccc(Br)cc23)n1` is 99%. As for `COc1ccc(NC(=O)[C@@H](N)Cc2ccccc2)cc1C(=O)Nc1cccc(C2CC(=O)c3c(cc(OC)c(OC)c3OC)O2)c1` (some centres undefined), the figure is 1.01% (active); as for `O=C(/C=C/c1cccc(OCc2ccc(F)cc2)c1)c1nc2ccccc2[nH]1`, 8% (active); as for `N#Cc1c(NC(=O)c2ccc(C(F)(F)F)cc2)sc2c1CCC(O)=C2`, 6.28% (active). The figure for `CCOP(=O)(OCCCl)c1nc(-c2ccc(C)cc2)oc1NCc1ccccc1` (centres undefined) is 71.9%. Turning to `N/N=C(\N)c1c(N)nc(=S)[nH]c1-c1ccc(Cl)cc1Cl`, the growth was 89.1%. The figure for `COc1ccc(-c2nnc3c(/C=C/c4ccc(Br)cc4)nc4ccccc4n23)cc1` is 3.92% (active); for `Cc1ccc(C(=O)Nc2cc(-n3cnc(F)c3)cc(C(F)(F)F)c2)cc1C#Cc1cnc2cccnn12` it is 23.5%. As for `O=C1NC(=S)/C(=C/c2cn(-c3ccccc3)nc2-c2ccccc2)S1`, the figure is 21%; as for `Cc1cc(C)cc(NC(=O)Cn2cc(COn3nnc4ccccc43)nn2)c1`, 92.6%. As for `Cc1noc2c(Cc3ccccc3)nn(CC(=O)N/N=C/c3ccc(Cl)cc3)c(=O)c12`, the figure is 103%; as for `Cc1occc1C(=O)NN1C(=O)/C(=C/C=C/c2ccc([N+](=O)[O-])o2)SC1=S`, 0.964% (active); as for `CN(C)c1nc(NCCNS(=O)(=O)c2ccc(C(=O)/C=C/c3ccc(F)cc3)cc2)nc(Nc2ccc(F)cc2)n1`, -38.7% (active). On to `CCOc1ccccc1[C@H]1C(C(=O)c2ccc(Cl)cc2)C2(N[C@@H]1c1ccccc1)C(=O)Nc1ccccc12` (some centres undefined), for which the growth is -35.5% (active). As for `CCCn1c(NC(=O)c2cccc(C(N)=O)c2)nc2ccc(CN3CCCCC3)cc21`, the figure is 72.9%; as for `COc1ccc(-c2cc(C(=O)NCc3ccccc3)nn2-c2ccc(S(C)(=O)=O)cc2)cc1OC`, 97%. As for `O=C(CSc1nnc(-c2ccc3nc(-c4ccccc4)[nH]c3c2)o1)Nc1ccc(Cl)cc1`, the figure is 46.7%; as for `O=C(NO)c1ccc(Cn2ccc3c(Nc4ccccc4)ncnc32)cc1`, 0.922% (active); as for `COc1ccc([C@H](C)Nc2nc(Cl)nc3ccccc23)cc1`, 7.64% (active). As for `COc1cc2c(c(OC)c1OC)C(=O)CC(c1cccc(NC(=O)c3cccc(NC(=O)[C@H](C)NC(=O)OC(C)(C)C)c3)c1)O2` (some centres undefined), the figure is 71.2%; as for `Cn1cc(-c2nc(N)nnc2-c2c[nH]c3ccc(F)cc23)c2cccnc21`, 37.2%; as for `O=C(c1ccc(O)cc1)C1[C@H](c2ccccc2Br)[C@@H](c2ccccc2)NC12C(=O)Nc1ccc(Cl)cc12` (some centres undefined), -17.3% (active).
